From PubChem BioAssay AID2417 (National Center for Advancing Translational Sciences (NCATS), 2010)
Screen size: about 140,000 compounds; about 4,300 (3.1%) were called active. Another 21% or so got no clear call; they are omitted. Shown is part of a subset that was picked to be rich in actives. Unmarked numbers belong to inactive results.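 How the source made its calls: active means readout at or below -70, meaning at least 70% loss of cells showing the perinucleolar compartment, a nuclear body marking cancer cells; inconclusive means readout between -30 and a set limit; inactive means the rest.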

assay: High Content Assay for Compounds that inhibit the Assembly of the Perinucleolar Compartment; settings: PC3M PTB-GFP, PNC prevalence imaging, 16 h; at 10 µM; hits give low values;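 further: plate controls were DMSO wells for no effect and camptothecin positive control wells for full effect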
Procedure, shortened: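 Compounds are pinned in duplicate onto adhered PC3M cells stably expressing GFP-tagged PTB and incubated 16 h at 37 C. Cells are then fixed, nuclei stained with Hoechst, and PNC-positive cells counted.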

| SMILES | activity change (PNC), negative = inhibition |
| --- | --- |
| COc1ccc(CCNC(=O)COC(=O)C2CCCCC2)cc1 | 43.3% |
| CC(=O)c1ccc(NC(=O)N[C@@H](Cc2ccccc2)C(=O)O)cc1 | 64.7% |
| COc1ccccc1C(=O)Nn1c(-c2cccs2)nc2ccccc2c1=O | -26.6% |
| O=C(CN1CCN(C(=O)c2cccc(F)c2)CC1)Nc1ccccc1F | 6.16% |
| Cc1cccc(OP(=O)(Nc2c(C)n(C)n(-c3ccccc3)c2=O)Oc2cccc(C)c2)c1 | -6.43% |
| Cc1ccc(C(=O)N2CC(=O)Nc3ccccc32)o1 | -19.5% |
| COc1ccc(-n2c(C)cc(C(=O)COC(=O)c3cc(OC)c(OC)cc3NC(=O)c3cccs3)c2C)cc1 | 173% |
| COC(=O)c1cc(NC(=O)Cc2ccccc2[N+](=O)[O-])ccc1Cl | -21.5% |
| CC(C)C(C)NC(=O)COc1ncnc2ccccc12 (stereo not drawn) | 23% |
| Cc1nc(SCC(=O)Nc2cc(C)on2)c2c3c(sc2n1)CCCC3 | -9.46% |
| N#Cc1ccccc1Sc1ccccc1C(=O)OCC(=O)NC1CCCCC1 | 33.1% |
| CCOc1ccc(NCCC(=O)c2ccc3c(c2)OCO3)cc1 | 23% |
| CCc1nnc(NC(=O)/C=C/c2ccc(C)o2)s1 | 43.5% |
| CCC1(CC)Cc2ccccc2-c2nc3ccccc3c(=O)n21 | 35.3% |
| CC(Sc1cccc[n+]1[O-])C(=O)Nc1cccc(S(=O)(=O)N2CCOCC2)c1 (stereo not drawn) | -7.27% |
| Cc1ccc(S(=O)(=O)N(C)C)cc1NC(=O)/C=C/c1cccs1 | -119% (active) |
| COc1ccc2[nH]c(=O)c(CN(Cc3nnnn3CCc3ccccc3)CC3CCCO3)cc2c1 (stereo not drawn) | -7.29% |
| Cc1ccc(-n2nc3cc(C)c(NC(=O)c4cccnc4)cc3n2)cc1 | 22.4% |
| CC1CCN(S(=O)(=O)c2ccc(S(=O)(=O)NCc3ccco3)cc2)CC1 | -100% (active) |
| COc1ccc(C(CC(=O)c2ccccc2)S(=O)(=O)c2ccccc2)cc1 (stereo not drawn) | 10.3% |
| Cn1c(=O)c(Sc2ccc(Cl)cc2)c(O)c2ccccc21 | -25.4% |
| COc1ccccc1NC(=O)CCCc1c[nH]c2ccccc12 | -4.48% |
| Cc1cccc(NC(=O)/C=C/c2ccc3c(c2)OCO3)n1 | 46% |
| O=C(NCCc1ccccc1)/C(=C\c1ccc([N+](=O)[O-])cc1)NC(=O)c1ccccc1 | -6.81% |

| SMILES | activity change (PNC), negative = inhibition |
| --- | --- |
| COc1ccc(C/C(C)=N/NC(=O)c2cc(C)oc2C)cc1 | 15.4% |
| CC(=O)Nc1cccc(/C(C)=N/NC(=O)c2ccccc2Cl)c1 | 5.62% |
| CO/N=C/c1ccc(N2CCN(C(=O)c3cccc(Cl)c3)CC2)c([N+](=O)[O-])c1 | 77.9% |
| CCCn1nc(NS(=O)(=O)c2ccccc2)c2cc3cc(C)ccc3nc21 | 9.97% |
| Cc1ccc(C)c(S(=O)(=O)n2cnc3ccccc32)c1 | -9% |
| CCCCNS(=O)(=O)c1ccc2nc(SCC(=O)Nc3cc(C)cc(C)c3)[nH]c2c1 | 35.2% |
| Cc1cc(C)cc(NC(=S)NCCCN2CCOCC2)c1 | 26.5% |
| O=C1/C(=C\c2cccnc2)CN(Cc2ccccc2)C/C1=C\c1cccnc1 | -112% (active) |
| Cc1nn(-c2ccccc2)c(C)c1/C=C/C(=O)OC(C)C(N)=O (stereo not drawn) | 7.76% |
| Cc1nc(NCCN)c(C#N)c2c1COC(C)(C)C2 | 32.5% |
| Cc1ccc(Cl)cc1N1CCN(C(=O)c2cccc3c(=O)c(C)c(-c4ccccc4)oc23)CC1 | 2.98% |
| CCN(CC)c1ccc(C(=O)N/N=C(\C)c2cccc(OC)c2)cc1 | 14.7% |
| Cc1cccc(C(=O)NC(=S)N2CCN(c3ccc([N+](=O)[O-])cc3)CC2)c1 | 8.71% |
| Cc1cccc(CC(=O)Nc2c3c(nn2-c2cccc(Cl)c2)CS(=O)C3)c1 (stereo not drawn) | -2.34% |
| COc1cccc(N2C(=O)CC(N3CCN(S(=O)(=O)c4ccccc4)CC3)C2=O)c1 (stereo not drawn) | -19.9% |
| CC(=O)NNC1=Nc2ccccc2N(C)C(C)C1 (stereo not drawn) | 41.2% |
| O=C(CN1C(=O)NC2(CCCCCC2)C1=O)NCc1cccs1 | -4.41% |
| CCCCN(Cc1ccccc1)C(=O)C1CCN(Cc2sccc2C)CC1 | 30.3% |
| O=C(ON=C1CCN(S(=O)(=O)c2ccccc2)CC1)c1ccc(Cl)cc1 | -100% (active) |
| CCn1cc(CNC(=O)c2cc([N+](=O)[O-])c(C)c([N+](=O)[O-])c2)cn1 | 4.07% |
| COc1ccc(C/C(C)=N/NC(=O)c2ccncc2)cc1 | 36.6% |
| Cc1noc(COc2ccccc2OCc2onc(C)c2Cl)c1Cl | -100% (active) |
| COCCn1c(=O)[nH]c(=O)c2cc(C(=O)c3cc(OC)ccc3O)cnc21 | -8.95% |
| CCCOC(=O)c1[nH]c2c(c1C)C(=O)CC(c1cccs1)C2 (stereo not drawn) | -85.9% (active) |

| SMILES | activity change (PNC), negative = inhibition |
| --- | --- |
| Cc1cc(F)ccc1S(=O)(=O)N1CCCOC1CNC(=O)C(=O)NCCC1=CCCCC1 (stereo not drawn) | 14.2% |
| CCCCOc1ccc(Cl)cc1CSc1nncn1N | -89.7% (active) |
| CN1/C(=C\C(=O)c2cccnc2Cl)C(C)(C)c2ccccc21 | 78% |
| Cc1ccccc1C1=NC(C(F)(F)F)(C(F)(F)F)c2c(n(-c3ccc(F)cc3)c(=O)[nH]c2=O)N1 | -9.65% |
| Clc1cccc(CN2COc3c(cc(Cl)c4cccnc34)C2)c1 | -27.1% |
| OC(COc1ccc2ccccc2c1)CN1CCOCC1 (stereo not drawn) | 13% |
| CCC(C)(C)C1CCC(=NNC(=O)c2ccc(Br)o2)CC1 (stereo not drawn) | -3.73% |
| COc1ccccc1N1CCN(Cc2nnnn2CCc2ccccc2)CC1 | -5.45% |
| O=C(CC(NS(=O)(=O)c1ccc(Cl)cc1)c1ccco1)NC1CCCC1 (stereo not drawn) | -84.2% (active) |
| Cc1ccc(N(C(=O)C(F)(F)F)C(C(=O)NC2CCCCC2)c2ccncc2)cc1C (stereo not drawn) | 0.653% |
| Cc1[nH]c2ccccc2c1/C=N\NC(=O)Cn1nnc(-c2ccccc2)n1 | 40.3% |
| Cc1cccc(NC(=O)C2CC(=O)OC23CCCC3)c1 (stereo not drawn) | -100% (active) |
| O=c1c2sccc2nc(SCc2cc(=O)n3ccccc3n2)n1-c1ccc(Br)cc1 | 0.678% |
| O=C(CN1C2=NCCN2c2ccccc21)c1cccs1 | -2.86% |
| Cc1cc(NS(=O)(=O)c2ccc(NC(=S)NC(=O)c3ccc(F)cc3Cl)cc2)no1 | -22% |
| CCNC(=O)NC(=O)C(C)OC(=O)C1CCN(S(=O)(=O)c2ccccc2F)CC1 (stereo not drawn) | -28.8% |
| Nc1cccc(-c2cc(-c3ccccc3)nc(-c3cccc(N)c3)n2)c1 | -112% (active) |
| Cc1ccc(S(=O)(=O)N(C)C)cc1NC(=O)COC(=O)c1c(C)noc1C | -21.3% |
| O=C(NNC1CC(=O)N(c2cccc(Cl)c2)C1=O)c1cccnc1 (stereo not drawn) | -121% (active) |
| COc1ccc(NC(=O)Cn2c(=O)n(Cc3ccco3)c(=O)c3ccccc32)cc1 | -2.68% |
| COc1ccc(/C(N)=N/OC(=O)CCCc2ccccc2)cc1 | -16.1% |
| CC(CC(=O)N1CCN(c2ccccc2)CC1)c1ccccc1 (stereo not drawn) | -11.1% |
| O=C(N/N=C/c1ccccn1)C12CC3CC(CC(C3)C1)C2 | -19.1% |
| Cc1ccc(C)c2[nH]c(=O)c(CCNC(=O)c3cccs3)cc12 | 36.1% |

| SMILES | activity change (PNC), negative = inhibition |
| --- | --- |
| COc1ccc(Br)cc1CN(C)CC(=O)Nc1cc(Cl)cc(Cl)c1 | 5.92% |
| COCCCN(C(=O)Cn1ncc2c(=O)oc3ccc(C)cc3c21)C(C)c1ccncc1 (stereo not drawn) | 3.72% |
| COCCCN(C(=S)Nc1c(C)cc(C)cc1C)C(C)c1ccncc1 (stereo not drawn) | -82.2% (active) |
| CC(OC(=O)CNS(=O)(=O)/C=C/c1ccccc1)C(=O)Nc1ccc(S(=O)(=O)N2CCCC2)cc1 (stereo not drawn) | 64.4% |
| O=C(Nn1c(-c2ccc(Cl)cc2)nc2ccccc2c1=O)c1cccnc1Cl | 8.85% |
| CC(=O)Nc1ccc(S(=O)(=O)N2CCN(c3ccc([N+](=O)[O-])c(NCCN4CCOCC4)c3)CC2)cc1 | -13.1% |
| S=C(NCc1ccc(Cl)cc1)NC1CCCCC1 | 32.1% |
| COc1cccc(/C=N/NC(=O)CNC(=O)c2ccc(S(=O)(=O)N3CCOCC3)cc2)c1OC | 69.9% |
| CN(c1ccc(C(=O)N2CCc3ccccc3C2)cc1)S(C)(=O)=O | -100% (active) |
| Cc1cc(C)cc(OCC(=O)NNC(=O)CCN2C(=O)c3ccccc3C2=O)c1 | 31.4% |
| c1n[nH]c(NCc2ccc3c(c2)OCO3)n1 | -81.5% (active) |
| CC(NC(=O)CCC(=O)N1CCN(S(=O)(=O)c2ccc(Cl)cc2)CC1)c1ccccc1 (stereo not drawn) | -12.6% |
| CCCCn1c(O)c(N=NC(=O)Cn2c(C(F)(F)F)nc3ccccc32)c2ccccc21 | -20% |
| CCn1c(SCC(=O)Nc2ccccc2F)nc2c(c1=O)SC(C)C2 (stereo not drawn) | -100% (active) |
| O=C(Oc1ccc([N+](=O)[O-])cc1)c1ccc2ccccc2n1 | -25.3% |
| COc1cc2c(cc1/C=C1/NC(=O)N(c3ccccc3)C1=O)OCO2 | -20.8% |
| COc1ccccc1/C=N\Nc1cc(C)nc(-n2nc(C)cc2C)n1 | -20.8% |
| C/C(=N\NC(=O)Cc1ccc(Cl)cc1)c1ccccn1 | -18.2% |
| Cc1ccc(NC(=O)c2oc(=O)c3ccccc3c2-c2ccccc2)c(C)c1 | 36.6% |
| Cn1nnnc1SCC(=O)N1CCN(C(c2ccccc2)c2ccccc2)CC1 | -100% (active) |
| CO/N=C(\N)c1ccc([N+](=O)[O-])cc1 | 28.8% |
